The record followed here is PubChem BioAssay.

By inhibition is commonly meant the change of the read-out against control, counted positive when it falls. What is called IC50 is the concentration that inhibits the measured activity by half.

The target in test [1] is Carboxy-terminal domain RNA polymerase II polypeptide A small phosphatase 1 (Homo sapiens) (UniProt Q9GZU7). In words: Scp-1 binding by thermal shift, confirmation, orthogonal assay for Scp-1 inhibitor project, biophysical, differential scanning fluorimetry (AID 540329).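 Note: 0% = Tm of DMSO wells and 100% = Tm with sodium orthovanadate.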 Particulars: Recombinant SCP1, Sypro Orange thermal shift Tm; at 40 µM; stronger effect = higher value. (In general: DSF heats the sample and reads unfolding from a dye or from intrinsic fluorescence.)
Carboxy-terminal domain RNA polymerase II polypeptide A small phosphatase 1 (Homo sapiens), sequence (Q9GZU7 76-261 limits assumed): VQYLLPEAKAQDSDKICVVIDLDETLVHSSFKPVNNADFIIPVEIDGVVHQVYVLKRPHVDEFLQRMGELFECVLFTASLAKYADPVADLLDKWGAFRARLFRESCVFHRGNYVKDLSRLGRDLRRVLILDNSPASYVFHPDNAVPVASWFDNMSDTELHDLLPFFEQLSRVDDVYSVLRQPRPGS

Test [2] can be described thus: inhibition of Brca1/Bard1 split-luciferase complementation, confirmation, counter-screen for Mdm2/MdmX interaction inhibitor project, luminescence, single concentration (AID 504668; call rule not given here). Particulars: Brca1/Bard1 bimolecular luciferase complementation counterscreen, at 8 µM, stronger effect = higher value. In general terms: Counterscreens check selectivity or assay interference.
The target of test [3] is Tumor necrosis factor receptor superfamily member 10B (Homo sapiens) (UniProt O14763). The test can be described thus: caspase-8 TRAIL sensitization, hit retest, confirmation, cell-based, NB7+caspase-8, with/without TRAIL, luminescence panel (AID 651596; in the data active = activity above about 50%). Particulars: NB7 neuroblastoma + caspase-8, TRAIL sensitization, luminescence viability, with TRAIL, mean of runs, at 10 µM, stronger effect = higher value.
Tumor necrosis factor receptor superfamily member 10B (Homo sapiens), sequence (O14763 whole entry, looked up): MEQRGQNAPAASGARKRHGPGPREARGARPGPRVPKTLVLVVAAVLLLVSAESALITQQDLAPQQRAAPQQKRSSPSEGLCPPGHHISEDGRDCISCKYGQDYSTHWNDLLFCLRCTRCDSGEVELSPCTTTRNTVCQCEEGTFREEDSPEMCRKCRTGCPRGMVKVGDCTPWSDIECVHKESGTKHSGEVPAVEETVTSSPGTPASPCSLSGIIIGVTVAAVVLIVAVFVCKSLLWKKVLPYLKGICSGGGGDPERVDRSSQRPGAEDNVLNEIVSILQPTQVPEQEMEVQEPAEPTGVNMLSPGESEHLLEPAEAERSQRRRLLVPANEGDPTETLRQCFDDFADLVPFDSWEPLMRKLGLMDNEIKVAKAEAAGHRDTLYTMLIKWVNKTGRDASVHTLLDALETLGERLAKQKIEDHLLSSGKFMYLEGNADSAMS

Assay in test [4]: as above
To be noted: NB7 neuroblastoma + caspase-8, without TRAIL, luminescence viability, without TRAIL, mean of runs, at 10 µM.

Test [5] addresses Tumor necrosis factor receptor superfamily member 10B (Homo sapiens) (UniProt O14763). In words: TRAIL sensitizers in caspase-8 expressing neuroblastoma cells, dose response, NB7 cells plus caspase-8, luminescence, panel (AID 652002). Particulars: NB7 neuroblastoma +caspase-8, TRAIL sensitization, luminescence viability, NB7+Caspase-8, with TRAIL, run 1; at 12.5 µM (top of the series).

Test [6] shares this target. The description is as above. Particulars: NB7 neuroblastoma +caspase-8, TRAIL sensitization, luminescence viability, NB7+Caspase-8, with TRAIL, run 2; at 12.5 µM (top of the series).
Assay in test [7]: as above
To be noted: NB7 neuroblastoma +caspase-8, no TRAIL, compound-alone cytotoxicity counter-screen, luminescence viability, NB7+Caspase-8, run 1; at 12.5 µM (top of the series) unless noted.

Assay in test [8]: as above
To be noted: NB7 neuroblastoma +caspase-8, no TRAIL, compound-alone cytotoxicity counter-screen, luminescence viability, NB7+Caspase-8, run 2; at 12.5 µM (top of the series) unless noted.

A short description of test [9]: PABP1 MLLE–PAM2 binding inhibitor potency, dose response, biochemical, fluorescence polarization, FITC-PAM2 peptide (AID 602259;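 active = mean IC50 at or below a set limit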). To be noted: GST-MLLE/FITC-PAM2 peptide binding. (In general: Fluorescence polarisation rises when a labelled molecule tumbles more slowly, as on binding a larger partner.)
The nature of test [10]: HIF-2a reporter inhibitor retest, confirmation, luminescence, 786-0 RCC cells (AID 651580;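 active = mean inhibition across four replicates of at least 40 percent at the single tested concentration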). Particulars: HIF-2a luciferase reporter luminescence, overnight, at 18.8 µM, stronger effect = higher value.
Test [11] can be described thus: HIF-1a luciferase reporter signal reduction – MiaPaCa-2 cells, single concentration, counter-screen for HIF-2a inhibitor project, confirmation (AID 651589;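 active = mean inhibition of the reporter signal across four replicates at the single tested dose of 50% or more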). To be noted: MiaPaCa-2 HIF-1a luciferase reporter, desferoxamine, overnight; at 18.8 µM; stronger effect = higher value.
Test [12] can be described thus: Peg3 promoter reporter inhibitors, retest, confirmation, cell-based, HeLa, luciferase reporter, single concentration (AID 602417;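 active = at 20 µM dose, 40% or more inhibition averaged across four replicates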). Particulars: HeLa PEG-Prom luciferase reporter, luminescence, overnight; at 20 µM; stronger effect = higher value.
Test [13] deals with PEG-3 (UniProt Q6IN02). In words: Peg3 promoter luciferase inhibitors, potency, dose response, cell-based, HeLa, CREF/GAPDH counter-screen panel (AID 624167). Particulars: CREF/GAPDH counter-screens; HeLa PEG-Prom luciferase reporter, overnight, run 1, dose range 1, at 100 µM (top of the series) unless noted.
PEG-3, sequence (Q6IN02 whole entry, looked up): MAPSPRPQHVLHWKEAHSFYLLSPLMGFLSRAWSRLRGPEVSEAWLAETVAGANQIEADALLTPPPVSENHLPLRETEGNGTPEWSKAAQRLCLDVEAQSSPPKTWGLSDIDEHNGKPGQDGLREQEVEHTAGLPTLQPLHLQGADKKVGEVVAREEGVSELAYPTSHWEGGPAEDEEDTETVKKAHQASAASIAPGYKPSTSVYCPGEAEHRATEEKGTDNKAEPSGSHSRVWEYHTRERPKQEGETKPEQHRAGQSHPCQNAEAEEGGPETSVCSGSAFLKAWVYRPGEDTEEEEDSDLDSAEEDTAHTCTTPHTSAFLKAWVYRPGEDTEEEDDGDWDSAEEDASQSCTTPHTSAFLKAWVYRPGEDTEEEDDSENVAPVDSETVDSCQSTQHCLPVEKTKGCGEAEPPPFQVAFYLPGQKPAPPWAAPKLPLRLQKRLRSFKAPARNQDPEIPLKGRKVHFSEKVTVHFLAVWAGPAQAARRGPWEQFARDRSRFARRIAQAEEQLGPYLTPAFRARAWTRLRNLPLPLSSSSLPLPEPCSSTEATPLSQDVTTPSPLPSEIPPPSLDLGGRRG
The target of test [14] is PEG-3 (UniProt Q6IN02). The test is described as above. To be noted: CREF/GAPDH counter-screens; HeLa PEG-Prom luciferase reporter, overnight, run 2, dose range 1, at 100 µM (top of the series) unless noted.

Each structure is given as a SMILES string. For some of these results: Measured potencies and affinities stand elsewhere. The list shows a part of the results. The source made the active and inactive calls.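 Rule for the calls, unless noted: active = substances whose mean melting-temperature shift, as a percentage of the reference inhibitor's shift, reaches about 5.3% (limit read from the data); inactive = the rest.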

`Cc1nnc(SCC(=O)Nc2ccc(S(=O)(=O)Nc3ccc(Cl)nn3)cc2)s1`: the thermal shift relative to vanadate control in [1] is 3.43% (inactive). As for `CCCCCCc1cc2cc(S(=O)(=O)c3ccc(F)c(Cl)c3)c(=O)oc2cc1O`, in test [2], the inhibition is 27.6% (active). In addition, the figures for the activity in test [3] and in [4] were 55.4% and 40%, respectively. In addition, the activity, % sensitization in test [5] is -8.78%; in test [6], -2.26%; in test [7], -6.43%; in test [8] it was -24.8%. On to `Cc1ccc(CCCOC(=O)C[N+]2(C)CCCC2)cc1`, for which, in [1], the thermal shift relative to vanadate control is -9.83% (inactive). As for `Cc1ccc(CCNC(=O)c2ccc3nc4ccccc4c(=O)n3c2)cc1`, the thermal shift relative to vanadate control in test [1] was -6.77% (inactive). Take `C=Cc1ccc(C(=O)N2CCCC(CCC(=O)N3CCN(c4ccccn4)CC3)C2)cc1` (stereo unspecified): in [1], the thermal shift relative to vanadate control was -35.8% (inactive).

With `C=C1c2cccc(OC)c2O[C@H](C(=O)OCC)[C@@H]1CCCCCC`, the thermal shift relative to vanadate control in [1] is -6.9% (inactive). Regarding `Cc1ccc(NC(=O)CSc2nc3ccc(Nc4nc(N5CCOCC5)nc(N5CCOCC5)n4)cc3s2)cc1`, in test [2], the inhibition is 26.2% (active). Also, the activity in test [3] came out at 58.1%; in [4] it was 40.5%. Further, the activity, % sensitization is -7.95% in test [5], -11.3% in test [6], -21% [at 6.25 µM] in test [7] and -31.8% in [8].

As to `COc1ccc(Cl)cc1C=CC=NNC(=O)c1ccncc1`, in test [1], the thermal shift relative to vanadate control is -17.4% (inactive). Regarding `COc1ccc(Cl)cc1NC(=O)CCS(=O)(=O)c1ccc(Br)cc1`, the thermal shift relative to vanadate control in test [1] is 3.48% (inactive).

Turning to `CC(C)CCOc1ccc(C(=O)C[N+]2(C)CCOCC2)cc1`, the thermal shift relative to vanadate control in [1] was -16.6% (inactive). In the case of `CC[n+]1c(C)n(-c2ccccc2)c2ccc(NC(C)=O)cc21`, the thermal shift relative to vanadate control in test [1] is -13.8% (inactive). On the same count and under the same terms, the result for `O=C(Nc1cccnc1)c1cc2cc(Br)ccc2oc1=O` reads 0.88% (inactive). Regarding `C[c-]1[c-](C)[c-](C)[c-](C)[c-]1C.[Fe].c1cc2nccc(N3CCCC3)[c-]2c1` (stereo unspecified), in test [9], the IC50 was > 66 µM (inactive).

For the compound `O=C(COC(=O)c1cnc(Cl)c(Cl)c1)NCc1ccco1`, in test [1], the thermal shift relative to vanadate control is -1.58% (inactive). The same measure, in the same setting: in the case of `CCOc1ccccc1/C=c1\sc2nc(-c3ccco3)nn2c1=O` it was 4.79% (inactive).

Take `COc1ccc(NC(=O)CN(C)C(=O)/C=C/c2cn(Cc3ccccc3)nc2-c2cccnc2)cc1`: the thermal shift relative to vanadate control in test [1] is -16.5% (inactive). As to `Cc1cc(/C=C2\SC(=O)N(C)C2=O)c(C)n1-c1cccc(C(=O)O)c1`, the thermal shift relative to vanadate control in test [1] is 1.65% (inactive). For the compound `N#Cc1c(-c2cccs2)nc(SCC(=O)c2ccc(Br)cc2)[nH]c1=O`, the thermal shift relative to vanadate control in test [1] is -2.02% (inactive).

`CC1CCN(c2ccc(S(=O)(=O)Nc3cc(C(=O)O)cc(C(=O)O)c3)cc2[N+](=O)[O-])CC1`: the thermal shift relative to vanadate control in [1] was 15% (active). Same read-out and setting: the result for `O=C(COC(=O)c1ccc(F)cc1F)Nc1ncccn1` reads 1.27% (inactive); that for `Cc1ccc(NC(=O)COc2ccc(/C=N\NC(=O)c3cccnc3)cc2)cc1C`, -4.33% (inactive).

In the case of `C[C@H](CO)N1C[C@H](C)[C@H](CN(C)C(=O)Nc2ccc(C(F)(F)F)cc2)Oc2c(NC(=O)c3ccncc3)cccc2C1=O`, the thermal shift relative to vanadate control in test [1] was 1.36% (inactive). `CCCc1nc(-c2cc3cc(C)ccc3[nH]c2=O)no1`: in test [1], the thermal shift relative to vanadate control is -30.4% (inactive).

With `ON=C1/C(=N\O)CC2(C/C1=N/O)OCCO2`, the thermal shift relative to vanadate control in [1] is 4.94% (inactive).

For `O=C(Nc1cc(S(=O)(=O)N2CCCCC2)ccc1Cl)C1COc2ccccc2O1` (stereo unspecified), in test [1], the thermal shift relative to vanadate control was -12% (inactive).

As to `COc1ccc(OCC(=O)NNC(=O)c2ccc(-c3ccccc3)cc2)cc1`, in test [1], the thermal shift relative to vanadate control is 2.47% (inactive). Regarding `O=C(CCC(=O)N/N=C/c1ccc(Br)o1)N/N=C/c1ccc(Br)o1`, the thermal shift relative to vanadate control in test [1] is -1.53% (inactive).

For the compound `Cc1ccc(SCC(=O)NC(=O)NCc2ccco2)c(C)c1`, the thermal shift relative to vanadate control in test [1] was -1.14% (inactive). Same read-out and setting: the result for `O=C(COC(=O)c1ccccc1O)NCc1ccco1` reads -13.8% (inactive); that for `Cc1nn(-c2cc(Cl)ccc2N)c(=O)c2ccccc12`, -6.02% (inactive).

Regarding `O=C(O)c1ccc(N/N=C/c2ccc3ncccc3c2)cc1`, in [1], the thermal shift relative to vanadate control was 4.85% (inactive). Also, the inhibition is 66.4% (active) in test [10] and 39.2% (inactive) in [11]. For the compound `O=C(CCNC(=O)c1ccccc1)NN=Cc1ccc(Br)o1`, the thermal shift relative to vanadate control in test [1] was -12.5% (inactive). Consider `COc1ccc(/C=C/C(=O)OCC(=O)NC2CCCCCC2)cc1OC`, for which the thermal shift relative to vanadate control in test [1] is -3.16% (inactive). On the same count and under the same terms, the result for `C[n+]1ccc(C(=O)NCc2ccccc2)cc1` reads -7.9% (inactive). For the compound `Cc1c(C(=O)Nc2cccc(Cl)c2)cn2c(nc3ccccc32)c1C#N`, the inhibition in test [12] is 10.5% (inactive). Regarding `COc1cccc2cc(-c3cc(=O)oc4cc(C)c(O)cc34)oc12`, the thermal shift relative to vanadate control in [1] was -12.5% (inactive). On to `Cc1ccc(NC(=O)c2cc(-c3ccc(C)o3)nc3ccccc23)nc1`, for which the thermal shift relative to vanadate control in test [1] was 5.81% (active). Same read-out and setting: in the case of `O=C(N/N=C/c1ccco1)c1ccc(C(=O)N/N=C/c2ccco2)o1` it was -14.3% (inactive); in that of `Nn1cnnc1N/N=C/c1cc([N+](=O)[O-])c(Cl)cc1Cl`, -3.64% (inactive). As to `N#Cc1ccccc1CN1C(=O)S/C(=C/c2cccn2-c2cccc(C(=O)O)c2)C1=O`, in [1], the thermal shift relative to vanadate control was 1.96% (inactive). Still for that read-out and setting: in the case of `CCCCCN1CC(O)=C(c2nc(-c3ccc(Cl)cc3)cs2)C1=N` it was -7.73% (inactive); in that of `CCc1ccc(NC(=O)CS(=O)CC(=O)NCCCc2ccccc2)cc1` (stereo unspecified), -12.5% (inactive). In the case of `Cc1c(CCC(=O)O)c(=O)oc2cc(OCc3ccc(Br)cc3)ccc12`, in [1], the thermal shift relative to vanadate control is -18.2% (inactive).

`O=C(Cn1cc(/C=N/NC(=O)c2cccc(C(F)(F)F)c2)c2ccccc21)Nc1ccc(F)cc1`: the thermal shift relative to vanadate control in [1] was 10.6% (active).

As to `COCCCn1c(Cc2csc(Nc3cccc(Cl)c3)n2)nnc1SCC(=O)OC1CCCCC1`, the thermal shift relative to vanadate control in test [1] is -0.65% (inactive). In the case of `COc1ccc(Cc2nnc(NC(=O)Cc3cccs3)s2)cc1`, the thermal shift relative to vanadate control in [1] was 9.39% (active). On to `Cc1c(CCC(=O)O)c(=O)oc2c(C)c(OCc3ccccc3Cl)ccc12`, for which, in test [1], the thermal shift relative to vanadate control was -3.47% (inactive). In addition, the inhibition in [10] was 63.3% (active); in [11], 46.2% (inactive). In the case of `Cc1oc2c(C)c3oc(=O)c(CC(=O)N[C@@H](CC(C)C)C(=O)N[C@@H](Cc4ccccc4)C(=O)O)c(C)c3cc2c1C`, the thermal shift relative to vanadate control in test [1] was -12.3% (inactive). Still for that read-out and setting: in the case of `O=C(c1ccc(CS(=O)(=O)c2ccccc2)o1)N1CCN(c2ccccc2)CC1` it was -3.55% (inactive). In the case of `Cc1ccc(-c2nc3ccccc3[nH]2)cc1NC(=O)c1sc2ccccc2c1Cl`, the inhibition in test [12] is -5.64% (inactive). For the compound `CSc1nc(N)c(C#N)c(-c2ccccc2Cl)c1C#N`, the inhibition in test [12] is 70.6% (active).

For the compound `COc1ccc2sc(-c3ccc(S(C)(=O)=O)cc3)c(C#Cc3cncn3C)c2c1`, the inhibition in test [12] is 51.8% (active); with PEG-3 [13] it was -25.4%; with PEG-3 [14], 60.8% [run 2, dose range 1, at 50 µM]. Besides, the figures for the activity in test [3] and in test [4] were 66.7% and 34.3%, respectively. Further, the activity, % sensitization is 13.3% in test [5], 10.2% in [6], -20.9% in [7] and -2.18% in test [8].
